AmpC inh no det: Promiscuous and Specific Inhibitors of AmpC Beta-Lactamase (assay without detergent); P00811; AmpC nitrocefin hydrolysis, absorbance 480 nm, no detergent; Potency, µM (titrated, usually from 28.7 µM), without a hit: at the top dose activity change, negative = inhibition; actives 1.8% (n = 71,000); AID 585, 2007; note: % of control where 0% means no effect
Target sequence (P00811 whole entry, looked up): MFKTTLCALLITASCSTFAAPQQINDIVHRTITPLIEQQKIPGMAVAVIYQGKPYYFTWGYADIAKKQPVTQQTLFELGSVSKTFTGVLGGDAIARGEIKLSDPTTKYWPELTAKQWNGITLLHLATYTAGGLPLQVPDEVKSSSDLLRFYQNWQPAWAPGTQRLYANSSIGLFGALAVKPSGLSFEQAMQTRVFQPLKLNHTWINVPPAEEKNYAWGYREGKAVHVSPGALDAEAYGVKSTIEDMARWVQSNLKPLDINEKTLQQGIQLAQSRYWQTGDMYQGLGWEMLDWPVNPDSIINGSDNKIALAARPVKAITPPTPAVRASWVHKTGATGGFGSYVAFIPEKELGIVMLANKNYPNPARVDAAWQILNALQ
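AmpC, 20 mM phosphate pH 7.0; 15 min cpd preinc, RT; start with nitrocefin (800 uM stock); A480 kinetic read, 20 s intervals, 4 min. No-enzyme wells = negative control.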
SmPrx2 inh: Schistosoma Mansoni Peroxiredoxins (Prx2). Schistosoma mansoni peroxiredoxin 2 (Prx2). S. mansoni Prx2 activity coupled to TGR/GSH (TGR is thioredoxin glutathione reductase), NADPH fluorescence loss, qHTS. Potency, µM. actives 0.07% (n = 65,000)
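Enzyme mix: 100 uM NADPH, 25 nM TGR, 700 uM GSH, 50 nM Prx2 in 100 mM phosphate pH 7.4, 10 mM EDTA, 0.01% Tween-20. 15 min RT with compound; NADPH/GSH added, H2O2 starts reaction; NADPH fluorescence read 8 min.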
Anthrax LT inh: qHTS Assay for Anthrax Lethal Toxin Internalization. Cells, anthrax lethal toxin internalization, FRET ratio (460/530). actives 0.67% (n = 70,000). Potency, µM (series often up to 40 µM), inactives show at the highest dose activity change, negative = inhibition, hits mostly inhibitors; note: % is set by controls: 0 for no effect and ±100 for the full control effect; nearly all actives have a fitted effect of over 50% in size
AmpC det inh: Promiscuous and Specific Inhibitors of AmpC Beta-Lactamase (assay with detergent); AID 584, 2007; actives 0.09% (n = 71,000); Potency, µM (series often up to 28.7 µM), without a hit: at the top dose activity change, negative = inhibition; purified AmpC, nitrocefin hydrolysis with detergent; active = well fitted curve in the direction sought with a large enough effect; inconclusive = small, poorly fitted or top-dose-only effect; note: % is set by controls: 0 for no effect and ±100 for the full control effect
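E. coli AmpC (5.3 nM) in 20 mM phosphate pH 7.0 with 0.01% Triton X-100, preincubated 15 min RT with compound; nitrocefin (2 uL of 800 uM stock) hydrolysis followed by 480 nm absorbance every 20 s over 4 min.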
* marks the source's active call; other numbers are inactive results; ? = inconclusive; . = no result given; ! = not confirmed by another sample; [ ] = dose if it differs, or a comment. Only some compounds are listed: those with a hit (about 2.6% of all), similar ones and a draw of the others. Unless noted, calls come from the whole dose curve. Potency is the fitted concentration of half-maximal effect.

SMILES	AmpC inh no det	SmPrx2 inh	Anthrax LT inh	AmpC det inh
O=C(Nc1ccc(N2C(=O)C3C4C=CC(C4)C3C2=O)cc1)Nc1nncs1 (configuration not stated)	3.98µM*[single pt active]	>57	-20.0%	4.8%
CCOC(=O)C1CCCN(c2c(N3CCc4ccccc4C3)c(=O)c2=O)C1 (configuration not stated)	3.98µM*[single pt active]	>57	17.9%	12.2%
C=CCN1C[C@@H](C)N([C@H](c2ccc(C(=O)N(CC)CC)cc2)c2cccc(OC)c2)C[C@H]1C	22.5%	>57	?	-0.7%
Cc1cccc(N2CSC3=C(C#N)C(c4ccc(C)o4)CC(=O)N3C2)c1 (configuration not stated)	15.8µM*	>57	.	-10.7%
Cc1ccc(C2CC(c3cccc(Cl)c3)n3nc(N)nc3N2)cc1 (configuration not stated)	71.4%	>57	-10.2%	9.0%
Oc1ccc(N=Cc2ccc(O)c(O)c2)cc1	12.6µM*	.	?	4.5%
COC(=O)[C@H]1C(=O)[C@H](C(=O)OC)[C@@H]2CC[C@H]1N2C	-0.1%[5.75 µM]	>11.4	-1.2%[8 µM]	-3.9%[5.75 µM]
O=C(Nc1ccc(S(=O)(=O)N2CCc3ccccc32)cc1)c1ccco1	-24.7%	>57	-4.8%	11.9%
COc1ccc(-c2nnc(NC(=O)c3ccc(S(=O)(=O)N4CCCc5ccccc54)cc3)o2)cc1	12.6µM*	>57	-12.8%	8.9%
Cc1ccccc1-c1noc(-c2ccc(O)cc2)n1	-7.2%	.	10µM*	-2.9%
CCN1CCN(C(=O)C(NS(=O)(=O)c2ccc3nc(C)sc3c2)C(C)C)CC1 (configuration not stated)	12.7%	>57	0.2%	8.9%
O=C(Nc1nnc(COc2ccccc2)s1)c1ccco1	-0.4%	>57	-1.1%	-1.8%
CCOC(=O)C1CCN(c2c(N3CCCC(C(=O)OCC)C3)c(=O)c2=O)CC1 (configuration not stated)	15.0%	>57	?	4.4%
O=C(Nc1ccc2oc(-c3ccccc3F)nc2c1)c1ccc2c(c1)OCCO2	33.7%	>57	10µM*	-3.5%
Cn1c(Cn2c(=O)sc3ccccc32)nnc1SCC(=O)Nc1ccccc1	3.98µM*[single pt active]	>57	1.2%	14.2%
Cc1nc2c(c(=O)n1Cc1ccccc1Cl)c1nc3ccccc3nc1n2Cc1ccco1	5.8%	>57	7.94µM*	0.5%
CCN1CCN(c2cc(C)c3cc(NC(=O)c4cncc(Br)c4)ccc3n2)CC1	111.8%	>57	25.1µM*	-4.3%
CC(=O)O[C@@H]1C[C@]2(C)[C@H](C[C@@H](O)[C@H]3[C@@]4(C)CC[C@@H](O)[C@@H](C)[C@@H]4CC[C@@]32C)/C1=C(\CCC=C(C)C)C(=O)O	11.2%	>57	-0.3%	-5.6%
C=Cc1ccccc1	-6.5%	.	-6.6%	14.3%
CCOC(=O)C1CCCN(c2c(Nc3cccc(C)c3)c(=O)c2=O)C1 (configuration not stated)	3.98µM*[single pt active]	.	0.6%	12.3%
COc1cccc(C(c2nnnn2CCc2ccccc2)N2CCN(c3ccccc3)CC2)c1OC (configuration not stated)	53.6%	>57	?	0.4%
CCN(CC)C(=O)N[C@@H]1C=C2c3cccc4[nH]cc(c34)C[C@@H]2N(C)C1	14.7%	>57	-15.0%	-2.0%
N#Cc1nc(-c2ccccc2F)oc1N1CCCC1	14.1%	>57	3.7%	-3.6%
N#Cc1c(NC(=O)COC(=O)C2CC3C=CC2C3)oc(-c2ccccc2)c1-c1ccccc1 (configuration not stated)	10µM*	>57	?	-3.4%
CC(C)(C)C(=O)[C@@H]1[C@@H]2C(=O)N(c3ccc4c(c3)OCCO4)C(=O)[C@@H]2C2c3ccccc3C=CN21 (some centres not stated)	19.3%	>57	1.26µM*	-14.1%
SMILES	AmpC inh no det	SmPrx2 inh	Anthrax LT inh	AmpC det inh
CCN(CC)CCNC(=O)Cn1nc(Cc2cccnc2)c2ccccc2c1=O	3.98µM*[single pt active]	>57	?	12.2%
CC(C)CN(CCNC(=O)CC1Oc2ccccc2NC1=O)CC(C)C (configuration not stated)	3.98µM*[single pt active]	>57	-2.6%	13.4%
Nc1nc(-c2ccccc2)cc(-c2ccccc2O)n1	6.1%	>57	10.4%	8.6%
NC(=O)c1cccc(S(=O)(=O)N2CC(c3ccccc3)CC2=O)c1 (configuration not stated)	3.98µM*[single pt active]	>57	-12.6%	14.4%
CCCCCS(=O)(=O)CCCCCCCCCCn1c(-c2ccc(O)cc2)c(C)c2cc(O)ccc21	.	.	5.01µM*	.
c1cc2c3c(c1)c1c(n3CCNC2)CCCC1	?	>25.6	?	15.8µM*
CCN(CCNC(=O)CC1Oc2ccccc2NC1=O)c1ccccc1 (configuration not stated)	3.98µM*[single pt active]	>57	-0.1%	12.7%
CCC/C=C(\CCC)C(NS(=O)(=O)c1ccc(C(F)(F)F)cc1)c1ccc(C(=O)OC)cc1 (configuration not stated)	12.6µM*	>57	-6.3%	9.6%
C/C(CC/C(C)=N/O)=N/O	-11.0%[5.75 µM]	>57	2.7%[8 µM]	-0.1%[5.75 µM]
CCOC(=O)CC1=NS(=O)(=O)c2ccccc2N1	0.4%	>57	-4.3%	13.7%
COc1cc2nc(N3CC=[N+](C(=O)c4ccco4)CC3)nc(N)c2cc1OC	9.1%	>57	-4.2%	-3.6%
O=C(c1ccco1)N1CCN(C(=O)c2cc3c(s2)-c2ccccc2OC3)CC1	135.5%	>57	-18.8%	10.7%
COc1ccc(-c2csc(N(CC3CCCO3)C(=O)c3cccs3)n2)cc1 (configuration not stated)	27.0%	>57	-25.6%	1.9%
Cc1cccc(CN2CCC(CNC(=O)C3CCCN(S(=O)(=O)c4cnc[nH]4)C3)CC2)c1 (configuration not stated)	3.16µM*[single pt active]	>57	-10.6%	12.4%
COc1ccc(Nc2ncnc3c2cnn3-c2ccccc2)cc1OC	24.7%	>57	?	5.8%
COc1cc2c(O)c3c(c(-c4ccc5c(c4)OCO5)c2cc1OC)C(=O)OC3	5.9%	>57	0.02µM*	4.0%
O=C(NCc1ccccc1Cl)C1CCN(C(=O)c2sccc2-n2cccc2)CC1	25.2%	>57	12.6µM*	3.7%
CN1CSC2=C(C#N)C(c3cccc(OCc4ccccc4)c3)CC(=O)N2C1 (configuration not stated)	3.98µM*[single pt active]	>57	?	12.7%
c1ccc(CN2COc3c(ccc4c5c(ccc34)CN(Cc3ccccc3)CO5)C2)cc1	7.1%[5.75 µM]	>11.4	-6.9%[8 µM]	-4.2%[5.75 µM]
O=C1O/C(=C\Br)CC[C@@H]1c1cccc2ccccc12	3.4%	>25.6	-1.2%	0.1%
Cc1ccnc(NC2c3ccccc3C(=O)N2Cc2ccccc2Cl)c1 (configuration not stated)	3.98µM*[single pt active]	>57	-5.8%	12.5%
OC[C@@H]1NC[C@@H](O)[C@H]1O	5.3%	>57	10.0%	1.3%
O=C(c1cc2ccccc2cc1OCC(O)CN1CCCCC1)N1CCCCC1 (configuration not stated)	3.98µM*[single pt active]	>57	-12.1%	11.5%
Cc1cc(N2CCN(C)CC2)nc2ccc(NC(=O)c3ccc(Br)o3)cc12	89.0%	>57	12.6µM*	-3.8%
